The target in test [1] is Rap guanine nucleotide exchange factor 3 (Homo sapiens) (UniProt O95398). The experiment in a line: Confirmatory qHTS for agonist of cAMP-regulated guanine nucleotide exchange factor 3 (EPAC1) (AID 1645881).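 Also: EPAC1 catalysed release of BODIPY-GDP from Rap1B seen as fluorescence loss; 100% = effect of cAMP agonist control; nearly all actives have a fitted effect of over 75% in size.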 On the technique in general: qHTS replaces the single test concentration by a dilution series.
Chain of Rap guanine nucleotide exchange factor 3 (Homo sapiens) (O95398 whole entry, looked up): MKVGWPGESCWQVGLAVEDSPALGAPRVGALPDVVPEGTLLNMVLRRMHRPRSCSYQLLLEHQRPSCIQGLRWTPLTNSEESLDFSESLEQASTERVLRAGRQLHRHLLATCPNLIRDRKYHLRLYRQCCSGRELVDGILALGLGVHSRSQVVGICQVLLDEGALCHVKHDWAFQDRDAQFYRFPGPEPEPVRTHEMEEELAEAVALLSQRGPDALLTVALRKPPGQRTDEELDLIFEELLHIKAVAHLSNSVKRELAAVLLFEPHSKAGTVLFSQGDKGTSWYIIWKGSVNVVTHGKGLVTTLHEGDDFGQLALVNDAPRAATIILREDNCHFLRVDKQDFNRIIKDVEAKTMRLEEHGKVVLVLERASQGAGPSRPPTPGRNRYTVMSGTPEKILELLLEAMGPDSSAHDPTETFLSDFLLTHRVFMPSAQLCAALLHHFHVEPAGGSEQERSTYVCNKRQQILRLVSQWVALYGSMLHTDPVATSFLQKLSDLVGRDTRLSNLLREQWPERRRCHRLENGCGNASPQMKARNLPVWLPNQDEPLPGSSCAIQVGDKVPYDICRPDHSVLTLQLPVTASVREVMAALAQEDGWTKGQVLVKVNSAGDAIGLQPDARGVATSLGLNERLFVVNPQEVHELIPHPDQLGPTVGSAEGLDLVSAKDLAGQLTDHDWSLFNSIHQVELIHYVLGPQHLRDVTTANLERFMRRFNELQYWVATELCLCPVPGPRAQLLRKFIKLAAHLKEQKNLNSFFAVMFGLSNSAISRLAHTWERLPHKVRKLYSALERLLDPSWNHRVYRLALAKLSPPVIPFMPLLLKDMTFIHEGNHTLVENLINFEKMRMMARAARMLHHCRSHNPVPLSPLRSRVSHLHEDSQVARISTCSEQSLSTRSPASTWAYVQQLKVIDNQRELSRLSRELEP
Test [2] addresses Rap guanine nucleotide exchange factor 4 (Homo sapiens) (UniProt Q8WZA2). The experiment in a line: Confirmatory qHTS for agonist of cAMP-regulated guanine nucleotide exchange factor 4 (EPAC2) (AID 1645884).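 Also: nucleotide exchange releases bodipy-GDP from Rap1 and this lowers its fluorescence; % is scaled to controls: 0 for no effect and ±100 for the full control effect; nearly all actives have a fitted effect of over 65% in size.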
The target is the same in test [3]. Description: Confirmatory qHTS for antagonist of cAMP-regulated guanine nucleotide exchange factor 4 (EPAC2) (AID 1645885). Also: nearly all actives have a fitted effect of over 25% in size. Also: potency is read from the fitted curve at half-maximal effect. As to activity change, negative = inhibition: % is scaled to controls: 0 for no effect and ±100 for the full control effect.
Test [4] deals with Rap guanine nucleotide exchange factor 3 (Homo sapiens) (UniProt O95398). Description: Counterscreen qHTS for antagonist of cAMP-regulated guanine nucleotide exchange factor 3 (EPAC1) (AID 1645888).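 Also: fluorescence loss as bound BODIPY-GDP is released from Rap1B; % of control where 0% means no effect.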 Put shortly: (§1)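 Measured: fluorescence of BODIPY-GDP bound to Rap1B, which falls as exchange proceeds. Conditions include 50 uM competing GDP, 5 and 30 min reads, and a later cAMP challenge for antagonist detection.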
For orientation: Counterscreens check selectivity or assay interference.

The target is the same in test [5]. Description: Counterscreen qHTS for agonist of cAMP-regulated guanine nucleotide exchange factor 3 (EPAC1) (AID 1645889). Also: % of control where 0% means no effect; nearly all actives have a fitted effect of over 40% in size. Put shortly:
as §1

Results filed as inconclusive are left out. A number with no mark means an inactive call. Active and inactive are the calls of the source. Calls follow the shape of the dose curve; as a rule, active = well fitted curve in the direction sought with a large enough effect; inconclusive = small, poorly fitted or top-dose-only effect, or another doubt; inactive = no such curve, though single readings can be large; an effect the other way counts as inactive or inconclusive.

Chain of Rap guanine nucleotide exchange factor 4 (Homo sapiens) (Q8WZA2 whole entry, looked up): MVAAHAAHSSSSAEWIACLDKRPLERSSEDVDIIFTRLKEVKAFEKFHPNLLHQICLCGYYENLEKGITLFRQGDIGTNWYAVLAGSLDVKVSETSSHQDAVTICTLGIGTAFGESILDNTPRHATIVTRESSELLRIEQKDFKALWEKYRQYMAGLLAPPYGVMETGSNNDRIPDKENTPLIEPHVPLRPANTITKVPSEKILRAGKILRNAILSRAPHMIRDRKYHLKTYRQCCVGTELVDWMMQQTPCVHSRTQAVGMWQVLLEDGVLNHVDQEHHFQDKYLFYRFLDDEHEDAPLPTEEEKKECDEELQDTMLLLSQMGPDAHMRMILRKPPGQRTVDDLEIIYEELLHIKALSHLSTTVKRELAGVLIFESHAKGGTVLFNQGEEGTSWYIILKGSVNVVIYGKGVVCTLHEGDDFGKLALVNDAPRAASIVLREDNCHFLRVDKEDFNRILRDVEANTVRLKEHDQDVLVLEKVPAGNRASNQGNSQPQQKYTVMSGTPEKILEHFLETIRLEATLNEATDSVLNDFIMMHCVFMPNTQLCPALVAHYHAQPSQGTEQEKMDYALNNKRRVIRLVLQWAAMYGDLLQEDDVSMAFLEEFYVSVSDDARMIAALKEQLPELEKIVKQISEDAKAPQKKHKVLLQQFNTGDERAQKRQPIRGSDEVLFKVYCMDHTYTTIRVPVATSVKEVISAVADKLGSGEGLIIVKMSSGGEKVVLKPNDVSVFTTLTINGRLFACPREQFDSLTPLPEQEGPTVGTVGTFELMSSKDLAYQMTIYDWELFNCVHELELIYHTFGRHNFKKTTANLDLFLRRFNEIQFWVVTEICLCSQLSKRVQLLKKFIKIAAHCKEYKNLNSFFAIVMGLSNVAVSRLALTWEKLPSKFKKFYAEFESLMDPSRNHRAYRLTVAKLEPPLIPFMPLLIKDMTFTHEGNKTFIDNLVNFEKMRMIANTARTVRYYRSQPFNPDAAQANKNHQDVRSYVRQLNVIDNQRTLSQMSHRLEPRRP

Take `C=CCc1cccc(CNc2c(C)cc(C)cc2C)c1O`: the Potency entry in test [1], in test [2], in test [3], in test [4] and in test [5] was “inactive” each time.
In the case of `CCOC(=O)C1=C(C)OC(N)=C(C#N)C1c1cc2c(cc1Br)OCO2` (stereo not given), the Potency entry in test [1] and in test [3] was “inactive” throughout. Besides, the activation was -5.39% [at 17.1 µM, percent relative to cAMP agonist control] in test [2] and 11% [at 30.8 µM] in test [5]. For the same compound, the activity change, negative = inhibition in test [4] is -23.2% [at 30.8 µM].
With `Cc1cc2ccccc2n1CCNC(=O)C1CCCCC1`, the Potency entry in test [1], in test [2], in test [4] and in test [5] was “inactive” in each case. Besides, in test [3], the Potency was 95.3 µM (active).
On to `COc1cccc(C(NC(C)=O)c2ccc3cccnc3c2O)c1` (stereo not given), for which the Potency entry in test [1], in test [2], in test [4] and in test [5] was “inactive” throughout. In addition, the Potency in test [3] was 19 µM (active).
Consider `OC(c1ccc(F)c(F)c1)c1nc(-c2csc3ccccc23)cs1` (stereo not given), for which the Potency entry in test [1] and in test [3] was “inactive” throughout. The activation in test [2] was 3.04% [at 17.1 µM, percent relative to cAMP agonist control]; in test [5] it was 2.58% [at 30.8 µM]. The activity change, negative = inhibition in test [4] was -0.286% [at 30.8 µM].
With `CN(CC(=O)Nc1ccc(Cl)c(C(F)(F)F)c1)C(=O)Cc1c[nH]c2ccccc12`, the Potency result in test [1] and in test [3] was “inactive” each time. The activation is 5.51% [at 17.1 µM, percent relative to cAMP agonist control] in test [2] and 36.2% [at 30.8 µM] in test [5]. In addition, in test [4], the activity change, negative = inhibition is -15.4% [at 30.8 µM].
For `COc1cc(/C=N/NC(=O)c2ccccc2O)ccc1OCC(=O)Nc1ccccc1`, the Potency result in test [1] and in test [3] was “inactive” in each case. The activation is -7.34% [at 17.1 µM, percent relative to cAMP agonist control] in test [2] and 13.4% [at 30.8 µM] in test [5]. Moreover, the activity change, negative = inhibition in test [4] is 0.781% [at 30.8 µM].
As to `COC(=O)C1=CN(Cc2ccc(OC)c(OC)c2)C=C(C(=O)OC)C1c1ccccc1F`, the Potency entry in test [1], in test [2], in test [4] and in test [5] was “inactive” in each case. Further, in test [3], the Potency was 23.9 µM (active).
Take `O=C(Nc1ccc(N2CCC(N3CCCCC3)CC2)c(C(=O)O)c1)c1ccc(Br)cc1`: the Potency result in test [1], in test [2], in test [4] and in test [5] was “inactive” throughout. In addition, in test [3], the outcome is “inactive; activator; fitted 1.6944 uM [at 12.7 µM]”.
For the compound `O=C(C=Cc1ccccc1)c1c[nH]c2ccccc2c1=O`, the Potency entry in test [1] and in test [3] was “inactive” in each case. In addition, the activation in test [2] is 5.37% [at 17.1 µM, percent relative to cAMP agonist control]; in test [5], 9.21% [at 30.8 µM]. Moreover, the activity change, negative = inhibition in test [4] is -25.8% [at 30.8 µM].
`Cc1ccc(Cl)cc1NC(=O)Nc1cn(CC(C)C)c(=O)c2ccccc12`: the Potency entry in test [1], in test [2], in test [4] and in test [5] was “inactive” throughout. Also, the outcome in test [3] was “inactive [at 12.7 µM]”.
In the case of `Nc1ccc(SC(F)(F)F)cc1C(=O)c1ccccc1`, the Potency result in test [1] and in test [3] was “inactive” in each case. Moreover, the activation was -2.87% [at 17.1 µM, percent relative to cAMP agonist control] in test [2] and 5.87% [at 30.8 µM] in test [5]. Further, in test [4], the activity change, negative = inhibition is -9.64% [at 30.8 µM].
`O=C(O)CCn1cc(/C=C\C(=O)c2ccc(Cl)cc2)c(-c2cccc(Br)c2)n1`: the Potency entry in test [1] and in test [3] was “inactive” in each case. Besides, the activation is 4.02% [at 17.1 µM, percent relative to cAMP agonist control] in test [2] and 15.3% [at 30.8 µM] in test [5]. Moreover, in test [4], the activity change, negative = inhibition was 0.257% [at 30.8 µM].
For `CCc1ccc(N=Nc2ccc(O)c3[nH]cnc23)cc1`, the Potency result in test [1], in test [2], in test [3], in test [4] and in test [5] was “inactive” in each case.
In the case of `CC(=O)c1sc2nc(-c3ccco3)ccc2c1N`, the Potency result in test [1], in test [2], in test [3], in test [4] and in test [5] was “inactive” each time.
On to `CCOc1ccc(/C=C/C(=O)c2c(O)c3ccccc3oc2=O)cc1`, for which the Potency entry in test [1], in test [2], in test [3], in test [4] and in test [5] was “inactive” in each case.
Take `O=C(CSc1nc(-c2ccc(F)cc2)nc2ccc(F)cc12)Nc1cccc(C(=O)O)c1`: the Potency entry in test [1], in test [2], in test [3], in test [4] and in test [5] was “inactive” in each case.
Regarding `COc1ccc(O)c(/C=N/NC(=O)c2ccc(N3CCCC3=O)cc2)c1`, the Potency result in test [1], in test [2], in test [3], in test [4] and in test [5] was “inactive” throughout.
With `CC(C)(C)C(=O)N1CCC2CC1c1cc(-c3ccc4c(c3)OCO4)ccc12` (stereo not given), the Potency entry in test [1] and in test [3] was “inactive” each time. The activation in test [2] is 4.8% [at 17.1 µM, percent relative to cAMP agonist control]; in test [5] it was 13.1% [at 30.8 µM]. Besides, the activity change, negative = inhibition in test [4] was -12.7% [at 30.8 µM].
Turning to `O=c1ccc(-c2ccccc2)nn1Cc1ccc(F)cc1Cl`, the Potency result in test [1], in test [2], in test [3], in test [4] and in test [5] was “inactive” throughout.

These data come from PubChem BioAssay (NCATS).
